Compound activity (PubChem)
Most compounds without a hit are left out; they make up all but 1.2% or so of the library.
Pin1 inh: human Pin1 inhibition | Pin1 FP peptide displacement, HiFluor488, 10 min | Potency, µM (top dose mostly 115 µM), actives largely listed as inhibitors | Q13526 | actives 0.009% (n = 390,000); active means well fitted inhibition curve with a large enough effect in the polarisation, with a control signal flat, not every such curve was filed as active; inconclusive means small, poorly fitted or top-dose-only effect, or effect the other way, or a change in a side signal; inactive means no such curve, though single readings can be large or run the other way; the % refers to the polarisation
Target sequence (Q13526 whole entry, looked up): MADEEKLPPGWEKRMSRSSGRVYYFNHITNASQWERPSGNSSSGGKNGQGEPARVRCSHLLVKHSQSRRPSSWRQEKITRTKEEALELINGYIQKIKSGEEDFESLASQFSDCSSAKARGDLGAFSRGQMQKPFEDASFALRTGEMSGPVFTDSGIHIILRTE
hERG WT inh: blocks the wildtype human KCNH2 potassium channel; Q12809; U2OS, BacMam KCNH2, thallium flux FluxOr; hits give low values; activity change, % at 1.84 µM; actives 0.37% (n = 340,000); AID 720551;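 active means maximum activity change below -70%; inconclusive means maximum activity change between -70% and -50%; inactive means maximum activity change above -50%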
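U2OS cells were transduced with wild-type KCNH2 virus (2.03 x 10^8 / mL) for 4 h at room temperature, then cultured overnight at 37 C. Thallium flux was read with FluxOr dye. Rate constants were normalized to DMSO controls.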
Tb PGK inh: blocks T. brucei phosphoglycerate kinase; P07378; PGK/GAPDH coupled, Kinase-Glo luminescence, 60 min; Potency, µM (titrated, usually from 57.5 µM), most hits filed as inhibitors; actives 0.043% (n = 380,000); AID 602233; further: nearly all actives have a fitted effect of over 60% in size
Target sequence (P07378 whole entry, looked up): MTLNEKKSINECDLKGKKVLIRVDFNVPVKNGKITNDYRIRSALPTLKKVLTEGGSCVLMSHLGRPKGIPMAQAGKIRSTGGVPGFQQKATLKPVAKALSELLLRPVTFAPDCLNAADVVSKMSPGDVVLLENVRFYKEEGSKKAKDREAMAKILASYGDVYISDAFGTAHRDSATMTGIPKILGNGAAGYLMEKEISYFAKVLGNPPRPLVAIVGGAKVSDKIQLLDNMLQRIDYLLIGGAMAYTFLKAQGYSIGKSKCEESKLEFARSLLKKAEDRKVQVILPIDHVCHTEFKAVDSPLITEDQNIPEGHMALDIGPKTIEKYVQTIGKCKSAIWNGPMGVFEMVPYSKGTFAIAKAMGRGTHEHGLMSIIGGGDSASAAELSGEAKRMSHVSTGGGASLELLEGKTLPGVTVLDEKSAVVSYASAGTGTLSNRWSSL
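Luminescent ATP detection (Kinase-Glo Plus) follows a 60-minute room-temperature incubation, with wells lacking PGK as controls. Buffer: 100 mM TEA (pH 7.6), 5 mM MgCl2, 0.01% Tween-20. Coupling enzyme GAPDH (100 nM final) supplies unstable 1,3-BPG in-well.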
KCNH2 3.1 inh: KCNH2 3.1 (human) potassium channel inhibition; U2OS KCNH2 3.1, thallium flux FluxOr; hits give low values; activity change, % (tested at about 1.8 µM); actives 0.95% (n = 340,000); AID 720553;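 active means maximum activity change below -70%; inconclusive means maximum activity change from -70% to -50%; inactive means maximum activity change above -50%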;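 further: thallium influx rate constant from kinetic fluorescence after stimulation buffer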
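We transduce U2OS cells with the mutant 3.1 virus, culture them overnight, load FluxOr with Red40 quencher for 45 min, then add stimulation buffer and read kinetically for 2 min to derive a normalized rate constant.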
GCN5L2 inh: GCN5L2 (KAT2A) acetyltransferase inhibition. AID 504327. GCN5L2 HAT assay, ThioGlo1 CoA-SH fluorescence. Q92830. actives 0.21% (n = 390,000). Potency, µM (doses to about 58.9 µM), hits mostly inhibitors
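Preincubate 20nM GCN5L2 with compound 15 min, RT → add 50uM ThioGlo1 + 75uM H3(1-25) + 70uM acetyl-CoA → read fluorescence 0 and 20 min. Primary qHTS; fluorescent artifacts likely.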
RGS4 inhibitor: human RGS4 inhibition; P49798; Transcreener GDP fluorescence polarization, RGS4-accelerated GTP hydrolysis; Potency, µM (highest dose often 114 µM), hits mostly inhibitors; actives 0.039% (n = 390,000); AID 504845; further: nearly all actives have a fitted effect of over 75% in size
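MLSMR compounds (23 nl, pin-transferred) preincubated 10 min at room temperature with a 500nM (2x) first reagent, then RGS4 at 900nM (2x) plus Transcreener GDP mix added; fluorescence polarization (620/688 nm) read before and after 90 min at 30 °C.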
Hits are given with their value; . = inactive; ? = inconclusive; / = not tested or not shown; [ ] = another dose, or the depositor's remark. Unless noted, the call rests on the fitted dose curve; in most records, active means well fitted curve in the direction sought with a large enough effect; inconclusive means small, poorly fitted or top-dose-only effect, or another doubt; inactive means no such curve, though single readings can be large; an effect the other way counts as inactive or inconclusive.

SMILES | Pin1 inh | hERG WT inh | Tb PGK inh | KCNH2 3.1 inh | GCN5L2 inh | RGS4 inhibitor
CCN(CC)CCCN(C(=O)c1ccc(OC)cc1)c1nc(-c2ccc(OC)cc2)cs1 | . | ? | . | -95 | . | .
COc1cccc(CNCCc2c[nH]c3ccccc23)c1OCc1ccccc1 | . | . | . | . | . | .
CN(CCCn1ccc(NC(=O)OCc2ccccc2)nc1=O)CCc1ccccn1 | / | . | . | -85.3 | / | /
O=C(c1ccc(F)cc1)C1CCN(Cc2cn[nH]c2-c2ccc(F)cc2)CC1 | . | . | . | -79.7 | . | .
COc1ccccc1N1CCN(Cc2c[nH]c3ccccc23)CC1 | . | . | . | . | . | .
Cc1ccc(-c2nc3ccccc3nc2-c2ccccc2)cc1 | . | . | . | . | . | .
COc1ccc(OC)c(NC(=O)c2cccc(N3C(=O)C4C5C=CC(C6CC56)C4C3=O)c2)c1 (configuration not stated) | . | -167 | . | . | . | .
N=c1oc2c3c4c(cc2cc1C(=O)Nc1ccccc1)CCCN4CCC3 | ? | -223 | . | -85 | . | .
CCOc1ccccc1NC(=O)Cn1c(=O)n(CC(=O)NCc2ccccc2Cl)c(=O)c2sccc21 | . | / | / | / | . | .
O=C1c2cccc3c([N+](=O)[O-])ccc(c23)C(=O)N1c1ccccn1 | ? | . | . | . | . | .[11.4 µM]
CCCCn1nnc(NC(=O)c2sc3cc(Cl)ccc3c2Cl)n1 | . | . | . | . | . | .
COc1cc(C2C(=O)N(C3CCCCC3)CC(=O)N2C2CCCCC2)ccc1OC(C)C (configuration not stated) | . | / | . | / | . | .
S=C(NCc1ccccc1)NNc1nc2ccccc2[nH]1 | . | . | . | -74 | ? | ?
CCN(C[C@H]1N[C@@](CC)(C(=O)OC)[C@H]2C(=O)N(Cc3ccccc3)C(=O)[C@@H]12)C(=O)Nc1ccc(OC)cc1 | . | . | . | . | . | .
N#Cc1cccc(N=c2ssnc2Cl)c1 | . | . | . | . | 6.3µM | .
CCCC(NC(C)C(=O)N1C(C(=O)O)CC2CCCCC21)C(=O)OCC (configuration not stated) | / | / | / | / | . | /
COc1cc(C(=O)N/N=C/c2ccc(OC)c(CN3CCN(c4ccc(F)cc4)CC3)c2)ccc1O | . | / | . | -105 | . | .
Cc1ccc2c(c1)N(C(=O)CCC(=O)NCCCN1CCN(C)CC1)CCO2 | . | . | . | . | . | .
CCc1c2c(nc3ccc4c(c13)OCCO4)-c1nc3ccccc3c(=O)n1C2 | . | / | / | / | / | .
CCN1CSC(=S)N(Cc2ccccc2)C1 | . | . | . | . | . | .
COc1ccc(-c2onc(C)c2C)cc1S(=O)(=O)N1CCN(c2ccc(Cl)cc2)CC1 | . | / | . | / | . | .
O=C(Nc1ccc2nc(SCC(=O)N3CCCc4ccccc43)sc2c1)c1cccc(Cl)c1 | . | / | . | / | . | .
COc1cc(Cl)c(C)cc1NC(=O)CSc1ncc(S(=O)(=O)c2ccc(C(C)(C)C)cc2)c(=O)[nH]1 | / | / | ? | / | 18µM | .
COc1ccc(C(=O)N/N=C/c2ccc(OC)c(COc3ccc(F)cc3)c2)cc1 | . | . | . | . | . | .
O=C1CCCC2CCCCN12 (configuration not stated) | / | / | / | / | . | /
SMILES | Pin1 inh | hERG WT inh | Tb PGK inh | KCNH2 3.1 inh | GCN5L2 inh | RGS4 inhibitor
CCCn1cnc2cc(NCc3cccc(OC)c3)ccc21 | . | . | / | -74 | . | .
OC(CCN1CCCCC1)(c1ccccc1)c1ccccc1 | . | . | . | . | . | .
CCCCc1ccc(NC(=O)N2CCN(c3cc(C)nc4ccccc34)CC2)c(C)c1 | . | . | . | -93.9 | . | .
COc1ccc(CCn2nnnc2C2(c3ccc(C)cc3)CC2)cc1 | / | / | / | / | . | .
COc1ccc(NC(=O)c2cc(Cl)ccc2NC(=O)c2ccco2)c(OC)c1 | . | -81.8 | . | -70.1 | . | .
O=C(O[C@@H]1Cc2c(O)cc(O)cc2OC1c1ccc(O)c(O)c1)c1cc(O)c(O)c(O)c1 (some centres not stated) | / | / | / | / | . | /
Cc1cc(C)c(NC(=O)Cn2c(=O)oc3cc(S(=O)(=O)N4CCCCCC4)ccc32)c(C)c1 | . | / | / | / | . | .
COc1ccc(/C=N/NC(=O)c2ccccc2F)cc1CN1CCN(c2ccc(F)cc2)CC1 | . | ? | . | -105 | . | .
C=C1c2cccc(O)c2C(O)=C2C(=O)[C@]3(O)C(O)=C(C(N)=O)C(=O)[C@@H](N(C)C)[C@@H]3[C@@H](O)[C@H]12 | / | . | . | . | . | ?
Cc1ccccc1C(=O)c1cccn1CC(=O)NCCCN1CCCCC1 | . | . | . | . | . | .[11.4 µM]
COc1ccc(NC(=S)NC(NC(=O)/C=C/c2ccccc2)C(Cl)(Cl)Cl)cc1 (configuration not stated) | . | . | . | . | 1µM | .[11.4 µM]
O=C(CNC(=O)c1ccccc1)N[C@H](C(=O)Nc1cc(C(F)(F)F)ccc1Cl)c1ccccc1 | . | / | / | / | / | /
CCC(=O)OC1(C)C(=O)C2=COC(c3ccc(OC)cc3)=CC2=C(Br)C1=O (configuration not stated) | ? | . | 20µM | . | . | ?
COc1ccc(CNC(=O)C2CCN(c3nnc(-n4c(C)ccc4C)s3)CC2)c(OC)c1 | . | / | / | / | . | .
COc1cccc(-c2ccc3c(N)c(C(=O)Nc4ccc(C)c(F)c4)sc3n2)c1 | ? | / | . | / | 25.1µM | .
CCCn1nc2cc(C(=O)NC3CCCc4ccccc43)ccc2c1OCC (configuration not stated) | . | . | . | . | 10µM | .
O=C(Nc1ccc2c(c1)CCC2)C1CCN(c2c3c(nc4ncnn24)CCC3)CC1 | . | . | . | . | . | .
CC(=O)OCOC(=O)CNc1ccccc1OCCOc1ccccc1NCC(=O)OCOC(C)=O | / | / | / | / | . | /
COc1ccc(C(=O)NCCCN2CCOCC2)cc1OC | . | . | . | . | . | .
Cc1ccc2c(c1)[nH]c1c(=O)n(CCC3=CCCCC3)cnc12 | / | / | / | / | 2.51µM | /
CC(=O)Nc1ccccc1OC1=N[S+](=O)([O-])c2ccccc21 | . | / | / | / | / | /
O=C(NC1CC1)C1=C[C@H](c2ccccc2)C[C@H](OCc2ccc(CO)cc2)O1 | . | . | . | -181.4 | . | .
O=C(CCN1CCN(Cc2ccccc2)CC1)Nc1ccc(OCc2ccccc2)cc1 | . | . | . | -95 | .[0.501 µM] | .
COC(=O)c1c(NC(=O)COC(=O)c2ccc(Cl)cc2[N+](=O)[O-])sc2c1CCCCC2 | . | . | . | / | 28µM | .
